Bioassay records from PubChem.
Compounds with a hit are over-represented: about 1.6% of the library has one in this group of screens.
KCNQ2 block – blocks the rat KCNQ2 potassium channel. O88943. CHO-K1 KCNQ2, FluxOR thallium flux, 20 min; hits give low values. B-score at 10 µM. actives 1.1% (n = 310,000). AID 2156;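 active means fluorescence ratio B-score at most minus 3 library SDs, with starting brightness B-score within 2 library SDs, cut at about -5.5 in these data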
Target sequence (O88943 whole entry, looked up): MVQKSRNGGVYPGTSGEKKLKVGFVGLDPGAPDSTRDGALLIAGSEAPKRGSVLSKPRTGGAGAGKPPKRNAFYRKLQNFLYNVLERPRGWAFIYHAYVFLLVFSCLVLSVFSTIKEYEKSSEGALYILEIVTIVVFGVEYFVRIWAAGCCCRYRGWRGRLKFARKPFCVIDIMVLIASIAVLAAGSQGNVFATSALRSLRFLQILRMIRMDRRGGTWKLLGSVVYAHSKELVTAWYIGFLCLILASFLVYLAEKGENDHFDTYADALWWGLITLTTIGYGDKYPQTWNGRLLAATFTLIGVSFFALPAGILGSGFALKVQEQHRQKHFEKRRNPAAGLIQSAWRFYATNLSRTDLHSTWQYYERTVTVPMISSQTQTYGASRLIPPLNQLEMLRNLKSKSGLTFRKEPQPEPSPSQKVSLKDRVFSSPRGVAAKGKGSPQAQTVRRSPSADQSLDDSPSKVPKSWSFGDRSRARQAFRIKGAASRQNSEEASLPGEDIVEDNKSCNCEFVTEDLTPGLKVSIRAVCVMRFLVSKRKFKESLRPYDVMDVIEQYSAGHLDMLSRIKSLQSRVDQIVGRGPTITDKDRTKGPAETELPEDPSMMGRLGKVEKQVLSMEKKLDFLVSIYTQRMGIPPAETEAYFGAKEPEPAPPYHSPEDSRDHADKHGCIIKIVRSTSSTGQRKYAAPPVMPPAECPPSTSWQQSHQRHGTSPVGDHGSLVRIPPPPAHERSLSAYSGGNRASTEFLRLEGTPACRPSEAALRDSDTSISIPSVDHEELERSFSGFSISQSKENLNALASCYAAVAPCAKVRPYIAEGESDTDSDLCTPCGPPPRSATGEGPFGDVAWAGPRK
KCNQ2 enhance – enhances the rat KCNQ2 potassium channel | CHO-K1 KCNQ2, FluxOR thallium flux fluorescence; hits give high values | B-score at 10 µM | actives 0.54% (n = 310,000);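 active means fluorescence ratio B-score at least 3 SD of library B-scores, with initial fluorescence B-score within 3 of them, cut at about 5.3 in these data; same plate scores as AID 2156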;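 further: B-score of peak minus minimum over baseline fluorescence ratio after K+ and Tl+ stimulus; positive B-score means potentiation of KCNQ2 with more thallium influx and brighter signal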
Each line names hits and unclear results; the compound was inactive in the other large screens.

CCOc1cc(/C=N/NC(=O)C(O)(c2ccccc2)c2ccccc2)ccc1OC(=O)c1ccco1	none (no result: KCNQ2 enhance)
CC(C)(C)OC(=O)NN=C(c1ccc(O)cc1)c1ccc(O)cc1	none
O=C1CC(=C(c2ccccc2)c2ccccc2)C(=O)N1CCN1CCN(c2cccc(Cl)c2)CC1	KCNQ2 block -5.6
O=C(c1ccc(NS(=O)(=O)c2ccccc2)cc1)N1CCOCC1	none (no result: KCNQ2 enhance)
Cc1ccc[n+](CC(=O)Nc2cc(C(F)(F)F)ccc2Cl)c1	none
Fc1ccccc1-c1nc(-c2ccc(Cl)cc2)no1	none (no result: KCNQ2 enhance)
Cc1c(C)n(Cc2ccccc2)c2ccc(C(=O)NCCN3CCOCC3)cc12	none
Cc1noc(C)c1C(=O)OCC(=O)c1c[nH]c2ccccc12	none (no result: KCNQ2 enhance)
CCN(CC)c1ccc(/C=N/N2C(C)CCCC2C)c(O)c1 (stereo not given)	none (no result: KCNQ2 enhance)
O=C(/C=C/c1ccccc1)N1CCC(Cc2ccccc2)CC1	none (no result: KCNQ2 enhance)
COc1ccccc1OCCNC(=O)c1ccc2c(c1)OCCO2	KCNQ2 enhance 6.7
O=c1c2c(-c3cccs3)csc2ncn1/N=C/c1ccc(OC(F)F)cc1	KCNQ2 block -7.4
CCOC(=O)/C(C#N)=C/c1cc2ccccc2nc1N1CCCCC1	KCNQ2 block -6.5
CN(C)CCC(=O)c1ccc(F)cc1	none (no result: KCNQ2 enhance)
CC(C)C(=O)N1CCN(c2ccccc2NC(=S)NC(=O)c2ccco2)CC1	none
CCCN(CC1CC1)c1nc(C)nc(Nc2c(Cl)cc(Cl)cc2Cl)c1Cl	KCNQ2 block -5.6
O=C(CSc1nnc(CNC(=O)c2ccccc2)o1)NCCc1ccccc1	none (no result: KCNQ2 enhance)
O=C(Nc1ccc(S(=O)(=O)Nc2ncccn2)cc1)c1ccc(Cl)c([N+](=O)[O-])c1	none
COc1ccc(C2CC(=O)c3cnc(Nc4cc(C)cc(C)c4)nc3C2)cc1 (stereo not given)	KCNQ2 block -5.9
Cc1nnc2n(-c3ccccc3)c(=O)c3c4c(sc3n12)COC(C(C)C)C4 (stereo not given)	none
COc1ccc(-c2cc3nc(-c4ccccc4)cc(N4CCC5(CC4)OCCO5)n3n2)cc1	KCNQ2 block -6.5
Cc1ccc(C(=O)CSc2nnc(COc3ccc(C#N)cc3)n2-c2ccccc2)cc1	none
Cc1ccc(OCC(=O)NNC(=O)C2CC(=O)N(c3ccc4c(c3)OCCO4)C2)cc1 (stereo not given)	none
COc1ccc(CCNC(=O)CSc2nnc3ccc(-c4ccccn4)nn23)cc1OC	none
O=C(NC(=S)Nc1ccc2[nH]c(=O)[nH]c2c1)c1cccc(F)c1	none (no result: KCNQ2 enhance)
Cc1nc2c(c(=O)n1CCC(C)C)c1nc3ccccc3nc1n2Cc1ccc2c(c1)OCO2	KCNQ2 block -6.27
Cc1c(OC(C)C(=O)NCC2CCC(C(=O)O)CC2)ccc2c(-c3ccccc3)cc(=O)oc12 (stereo not given)	none
COc1ccc(-n2nc3c(N4CCC(C(=O)N5CCCCCC5)CC4)nnc(C)c3c2C)cc1	none
CC(C)N(CCNC(=O)c1ccc(CS(=O)(=O)c2c(Cl)cccc2Cl)o1)Cc1ccccc1	none (no result: KCNQ2 enhance)
COc1ccccc1Nc1nc(N)nc(CN2CCN(c3ccccc3F)CC2)n1	none
O=C(NC(=S)Nc1cccc(Cl)c1N1CCCCC1)c1cccs1	none
CC12CCC(C(=O)Nc3cccc(Cl)c3)(C(Br)C1=O)C2(C)C (stereo not given)	KCNQ2 enhance 7
CC1CCc2sc3c(c2C1)c(=O)n(CC(=O)O)c(=O)n3Cc1ccc(Cl)cc1 (stereo not given)	none
CC(=O)Nc1ccc(NC(=O)c2c(C)c(-c3ccccc3)nc3ccccc23)cc1	none
Cc1sc2ncnc(N3CCC(C(=O)N(CC(C)C)c4nc5ccccc5s4)CC3)c2c1C	KCNQ2 block -6.24
CCOc1ccc(-n2ccn(CC(=O)NCCc3ccccc3)c(=O)c2=O)cc1	none (no result: KCNQ2 enhance)
O=C(NCC(c1ccco1)N1CCc2ccccc2C1)c1c(F)cccc1F (stereo not given)	none
CN(C)c1ccc(S(=O)(=O)N(C)C)cc1NC(=O)Cc1cccc2ccccc12	KCNQ2 block -7.5
COc1ccc(S(=O)(=O)N2c3cc(C)ccc3OCC2C(C)(C)C)cc1 (stereo not given)	KCNQ2 block -5.55
CCn1c(=O)c([N+](=O)[O-])c(Cl)c2ccccc21	KCNQ2 block -6.65
CCn1c(SCC(=O)NNC(=O)c2ccc(OC)cc2)nnc1C1CC1	none
OC(CNCC1CCCO1)Cn1c2ccc(Cl)cc2c2cc(Cl)ccc21 (stereo not given)	KCNQ2 block -7.59
COc1cc(-c2nnc(SC/C=C/c3ccccc3)n2N)cc(OC)c1OC	KCNQ2 block -5.9
Cc1cc(C)cc(N(CCC#N)C(=O)CSC2=Nc3ccccc3C3CC=NN23)c1 (stereo not given)	KCNQ2 block -6.11
CCOC(=O)c1c(-c2ccccc2)oc2ccc(OCC(O)CNCCN(C)C)cc12 (stereo not given)	KCNQ2 block -6.7
Cc1ccc(OCC(O)CNC2CCCC2)c(C)c1 (stereo not given)	none (no result: KCNQ2 enhance)
Cc1cccc(C(C)C)c1NC(=O)COC(=O)CNS(=O)(=O)c1ccccc1	none (no result: KCNQ2 enhance)
O=C(COc1ccc(Cl)cc1)NCCSCc1cccc(Cl)c1	KCNQ2 block -7.5
CC(=O)c1ccc(N(C(=O)Cc2c[nH]c3ccccc23)C(C(=O)NC2CCCCC2)c2cccs2)cc1 (stereo not given)	none (no result: KCNQ2 enhance)
N#CCCN=C(NS(=O)(=O)c1ccccc1)c1ccccc1	none
CC(C(=O)Nc1ccc(O)cc1C(=O)O)N1C(=O)/C(=C\c2cccs2)SC1=S (stereo not given)	none (no result: KCNQ2 enhance)
O=C(N1CCC(n2nc(-c3ccccc3)oc2=O)CC1)C1(c2ccc(Cl)cc2)CC1	KCNQ2 block -8.2
CCC(=O)c1ccc(OCC(=O)OCC(=O)N2c3ccccc3CC2C)cc1 (stereo not given)	none (no result: KCNQ2 enhance)
CCOC(=O)C1CCN(C(=O)CN2C(=O)c3cccnc3Oc3ccccc32)CC1	none
CCC(Sc1nnc(-c2ccco2)n1C)C(=O)Nc1nnc(C)s1 (stereo not given)	none
COc1cc(COCC(O)CN2CCN(CCN3C(=O)c4cccc5cccc(c45)C3=O)CC2)cc(OC)c1OC (stereo not given)	none
CCn1cc(C(=O)N2CCN(c3ccc(C(C)=O)cc3)CC2)c2cc(OC)c(OC)cc2c1=O	none (no result: KCNQ2 enhance)
CN(CC(=O)Nc1cccc(F)c1)C(=O)c1ccncc1	none (no result: KCNQ2 enhance)
N#Cc1ccccc1N=C1CCCN1Cc1ccccc1	none (no result: KCNQ2 enhance)
COc1cccc(-c2cc3nc(-c4ccccc4)cc(N4CCCC(O)C4)n3n2)c1 (stereo not given)	none (no result: KCNQ2 enhance)
CSCCC(NC(=O)c1ccc(Cl)cc1Cl)C(=O)OC1CCCCC1=O (stereo not given)	KCNQ2 block -8.1
O=C(COC(=O)C1(c2ccc(F)cc2)CCCC1)NCc1ccc2c(c1)OCO2	none (no result: KCNQ2 enhance)
O=C(CCC(=O)Nc1ccc(F)cc1)N/N=C/c1cccnc1	none
CCOC(=O)c1c(-c2cccs2)csc1NC(=O)CC(C)C	none (no result: KCNQ2 enhance)
Cc1cc(Cl)c(S(=O)(=O)NC(C(=O)O)C(C)C)cc1OCC(=O)NC1CCCCC1 (stereo not given)	none (no result: KCNQ2 enhance)
C=CCSC1=N/C(=C\c2ccc3c(c2)OCO3)C(=O)S1	none
COc1ccc(/C=N/Nc2nc(N3CCCC3)nc(N3CCCC3)n2)cc1O	KCNQ2 block -6.32
NC(N)=N/N=C/c1ccc(OCc2ccccc2)c(OCc2ccccc2)c1	none (no result: KCNQ2 enhance)
Nc1ccccc1C(=O)Nc1cccc2ccccc12	none (no result: KCNQ2 enhance)
CSCCC(NC(=O)COc1ccccc1)C(=O)OCC(=O)c1ccccc1 (stereo not given)	none (no result: KCNQ2 enhance)
CCOC(=O)/C(C(=O)Nc1ccccc1Cl)=C1/NC(C)(C)Cc2ccccc21	KCNQ2 block -8.13
